“And” between values parts separate entries of the source, which are not always exact repeats. Equal values may be shown once. Compounds without any hit were thinned out: in the full panel of roughly 83,000, 20% have a hit.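 96-well plates, one dose, 48 hours. Percent growth reported; active if below 10.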 The source made the active and inactive calls.

This assay has as its system HL-60(TB) leukemia. Put plainly: NCI-60 one-dose screen, 48 h (100 = growth as untreated, 0 = no growth, -100 = all killed). As to conditions: 10 µM unless noted.
On to `CN(C)c1ccc(/C=C\C(=O)c2ccccc2)cc1`, for which the growth is 76.6% (inactive) and 81.7% (inactive) and 75.5% (inactive).
For the molecule `CCOC(=O)c1sc(-c2ccc(OS(=O)(=O)c3ccc(Br)s3)c(C=O)c2)nc1C`, the growth is 20% (inactive).
On to `COc1cnc2c(c1)C(=O)c1c-2n(CCCNCCO)c(=O)c2ccncc12`, for which the growth was 16.1% (inactive).
The value for `O=C(Nn1c2c(sc1=NCc1ccccc1)C(=O)c1ccccc1C2=O)c1cc2ccc1CCc1ccc(cc1)CC2` was 27% (inactive); that for `COc1ccc(C(=O)c2cc(OC)c(OC)c(OC)c2)cc1/C=C/C(=O)c1ccc(OC)c(OC)c1` was 19.1% (inactive); that for `Nc1c(C(=O)Nc2cccc(Br)c2)sc2nc3c(cc12)C(O)CCC3` (stereo not given) was -2.37% (active).
`Cc1ccc(Cl)c(NS(=O)(=O)c2ccc(-c3cnc(C4CC4)o3)cc2)c1`: the growth was -22% (active).
As for `O=[N+]([O-])c1ccc(Cl)c(S(=O)(=O)O)c1`, the growth is 96.4% (inactive).
Turning to `Cc1cc(C)c2c(-c3nnc(N)s3)cc(=O)oc2c1`, the growth is 98% (inactive).
With `C#Cc1ccc(NC(=O)c2ccc(/C=C/C(=O)c3nccn3C)cc2)cc1`, the growth was -27.2% (active).
For `C/C(=N\NC(N)=S)c1nc2ccc(Cl)cc2[nH]1`, the growth was 29.5% (inactive).
Take `C=C1C(=O)O[C@H]2[C@H]1CC/C(COC(=O)c1cccnc1)=C\CC[C@@]1(C)O[C@@H]21`: the growth was 2.18% (active).
Consider `Cn1ncc2c(Nc3ccc(O)cc3)nc(Cl)nc21`, for which the growth is 95.1% (inactive).
Regarding `Cc1cccc([N+](=O)[O-])c1Cl`, the growth was 115% (inactive).
The value for `COc1cccc(-c2nn(-c3ccccc3)cc2-c2ccnc(NCCNC(=O)Nc3ccc(Cl)c(Cl)c3)c2)c1` was 0.89% (active).
As for `CCN1C(=O)N(c2ccccc2)C2NN=c3s/c(=C4\C(=O)N(C(C)C)c5ccccc54)c(=O)n3C21` (stereo not given), the growth is -16.1% (active).
On to `CCN(C(C)=O)c1ccc([N+](=O)[O-])cc1`, for which the growth is 114% (inactive).
Regarding `O=C(Nc1ccc(Oc2cccc(F)c2)c(Cl)c1)c1cccnc1`, the growth was 12.1% (inactive).
The value for `O=C1c2cccnc2-c2nccc3c2c1nc1cc(Br)ccc13` was -68.1% (active) and -56.3% (active).
The value for `N#Cc1ccc(OCc2nc(N)nc(N)c2-c2ccc(Cl)c(Cl)c2)cc1` was 21.7% (inactive); that for `COc1ccccc1S(=O)Nc1ccccc1` (stereo not given) was 91.5% (inactive); that for `C=C(C)[C@@H]1CC[C@]2(C(=O)N=C=S)CC[C@]3(C)[C@H](CC[C@@H]4[C@@]5(C)CCC(=O)C(C)(C)[C@@H]5CC[C@]43C)[C@@H]12` was -2.27% (active).
The same measure for `CC(=O)Nc1ccc(OC(C)=O)cc1`: -9.02% (active) and 104% (inactive); for `C[C@@H](O)[C@H]1C(=O)N2C(C(=O)O)=C(SCCN=CN)C[C@H]12`: 19.1% (inactive).
On to `O=C(CC(=O)c1ccccc1F)Nc1ccc([N+](=O)[O-])cc1`, for which the growth was 98.2% (inactive).
In the case of `C=C(CBr)[C@@H]1CC[C@]2(COC(C)=O)CC[C@]3(C)[C@H](CC[C@@H]4[C@@]5(C)CCCNC(C)(C)[C@@H]5CC[C@]43C)[C@@H]12`, the growth was -8.09% (active).
For the molecule `Cc1cc(SCc2ccc(Cl)cc2Cl)nc(SCc2ccc(Cl)cc2Cl)n1`, the growth is 95.6% (inactive).
As for `O=C(O)CC(Cl)C(Cl)CC(=O)O` (stereo not given), the growth is 99.5% (inactive).
Regarding `NC(Cc1c[nH]c2ccccc12)C(=O)O` (stereo not given), the growth was 108% (inactive) and 109% (inactive).
The value for `COc1ccc(NC2=NC(C)(CO)CS2)cc1` (stereo not given) was 91.1% (inactive); that for `COc1ccc(CN2C(=O)/C(=C\C(=O)c3ccc(OCCN4CCCCC4)cc3)c3ccccc32)cc1` was 20% (inactive); that for `CCN(CC)CCNc1ccc(C)c2sc3ccccc3c(=O)c12` (tested in a mixture with another compound) was 10.1% (inactive) and 15.3% (inactive).
With `c1ccc(N2N=C(c3cccc(Nc4ccncc4)c3)CC2c2ccc3c(c2)OCO3)cc1` (stereo not given), the growth was -21.1% (active).
Regarding `O=C(OCc1ncc(-c2ccc(C(F)(F)F)cc2)c(NC2CCCCCC2)n1)c1c(F)c(F)c(F)c(F)c1F`, the growth was 27.5% (inactive).
As to `Cc1ccc(S(=O)(=O)Nc2sccc2-c2nc(-c3ccccc3)no2)cc1`, the growth was 105% (inactive).
The value for `Cc1cccc2c3c(sc12)C(c1ccc(Cl)cc1)C(C#N)=C(/N=C/c1ccc(Cl)cc1)O3` (stereo not given) was -22% (active); that for `O=C1CNC(c2ccccc2)C(c2ccccc2)N1` (stereo not given) was 106% (inactive); that for `COc1cc(C2CC(c3cc(OC)c(OCCCOc4ccc(-n5c(/C=C/c6ccccc6)nc6ccccc6c5=O)cc4)c(OC)c3)=NO2)cc(OC)c1OC` (stereo not given) was 119% (inactive).
Regarding `CC(=O)Oc1c(C)c(C)c2c(c1C)CCC(C)(CC(=O)OCCCCCCCCCCC[P+](c1ccccc1)(c1ccccc1)c1ccccc1)O2` (stereo not given), the growth is -34.8% (active).
The value for `Nc1ccccc1SC(CC(=O)c1ccccc1)c1ccc([N+](=O)[O-])cc1` (stereo not given) was 95.8% (inactive) and 74.9% (inactive).

(Values after PubChem BioAssay (NCI).)
